Active and inactive are the calls of the source. Unless noted, no rule for the calls is given here.
Assays:
[1] = compounds binding Alexa647 anti-His antibody – biochemical, small-molecule microarray, 635 nm fluorescence, artefact control for SMM control protein annotation, primary screen (AID 1128); settings: higher = more signal;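 also: score merges feature fluorescence with signal-to-noise for each printed compound spot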
[2] = tested on: Human papillomavirus type 1a E7 protein (residues 1-88); assay: HPV1a E7 small-molecule binders, primary screen, biochemical, small-molecule microarray, residues 1-88, 635 nm (AID 1129); settings: small-molecule microarray binding, fluorescence 635 nm; higher = more signal
[3] = molecular target: Focal adhesion kinase 1 (Homo sapiens) (UniProt Q05397); assay: PTK2 protein binding on printed compound slides – biochemical, small-molecule microarray, 635/667 nm fluorescence, BSA, DTT, primary screen (AID 1130); settings: 635 nm fluorescence, higher = more signal;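 also: composite of spot emission at 667 nm and signal to noise over triplicate slides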
[4] = tested on: Fibrinogen (Alexa647-labelled); assay: Alexa647-fibrinogen binding to printed small molecules – biochemical, small-molecule microarray, 635/667 nm fluorescence, artefact control for SMM control-protein annotation, profiling panel (AID 1131); settings: fibrinogen-A647 binding fluorescence, higher = more signal;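 also: z-score merges 667 nm fluorescence with per-spot signal-to-noise over triplicate slides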
[5] = molecular target: Follistatin (Homo sapiens) (UniProt P19883); assay: FST protein binding to printed compounds – biochemical, small-molecule microarray, 635/667 nm fluorescence, primary screen (AID 1132); settings: 635 nm fluorescence, higher = more signal
[6] = molecular target: Fibroblast growth factor 2 (Homo sapiens) (UniProt P09038); assay: basic fibroblast growth factor binding to printed compounds – biochemical, small-molecule microarray, 635/667 nm fluorescence, primary screen (AID 1133); settings: FGF2, fluorescence 635/667, higher = more signal
[7] = JC-1 mitochondrial potential readout, lung cancer cells – cell-based, A549, JC-1 fluorescence, basal, 24 h, 100 nL, profiling panel (AID 1138); settings: higher = more signal;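 also: A549 lung adenocarcinoma cells under basal conditions with no added stimulus; test concentration not given here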
[8] = tested on: Lefty1; assay: Lefty1 protein binding to printed compounds – biochemical, small-molecule microarray, 635/667 nm fluorescence, primary screen (AID 1139); settings: fluorescence 635/667, higher = more signal
[9] = tested on: wheat germ agglutinin (Triticum aestivum), Alexa647-labelled; assay: Alexa647-WGA lectin binding to printed small molecules – biochemical, small-molecule microarray, 635/667 nm fluorescence, artefact control for SMM control-protein annotation, profiling panel (AID 1140); settings: WGA-A647 binding, 635 nm fluorescence, higher = more signal;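 also: score merges 667 nm feature emission with signal to noise over triplicate slides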
[10] = molecular target: Luciferin 4-monooxygenase (Photinus pyralis) (UniProt P08659); assay: inhibition of purified Photinus pyralis luciferase – biochemical, luminescence, purified enzyme, 2006 set, primary screen (AID 1141); settings: purified firefly luciferase, SteadyGlo luminescence, 30 min; higher = more signal, called active from +8 up or from −8 down;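 also: cell-free assay with purified firefly luciferase at 100 ng per well in PBS; test concentration not given here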
[11] = tested on: Wnt5a (protein binding on small-molecule microarray); assay: small molecules binding Wnt5a protein – biophysical, small-molecule microarray, 635/667 nm fluorescence, primary screen (AID 1142); settings: 635 nm fluorescence, higher = more signal;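 also: fluorescence read at 667 nm with signal to noise per printed feature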
[12] = ATP-based viability of Huh7 replicon cells – cell-based, CellTiter-Glo luminescence, basal, 48 h, cytotoxicity control for HCV replication inhibitor project, primary screen (AID 1143); settings: higher = more signal, called active from +8 up or from −8 down;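 also: Huh7 hepatoma cells carrying a hepatitis C replication reporter with no stimulus; test concentration not given here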
[13] = Pseudomonas biofilm growth suppression – PAO1 strain, BacTiter-Glo luminescence, LB-PBS, primary screen (AID 1144); settings: P. aeruginosa PAO1 biofilm, 12 h, higher = more signal
[14] = basal CRE-LacZ reporter activity in PC12 – cell-based, unstimulated, primary screen (AID 1145); settings: no forskolin, luminescence, 4.5 h, higher = more signal, called active from +8 up or from −8 down
[15] = forskolin-driven CRE-LacZ activity in PC12 – cell-based, CRE-LacZ reporter, forskolin-stimulated, primary screen (AID 1146); settings: luminescence, 4.5 h, higher = more signal, called active from +8 up or from −8 down;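 also: PC12 cells with 6xCRE LacZ reporter stimulated by forskolin 10 µM; beta-galactosidase reporter signal reflecting CREB driven transcription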
[16] = molecular target: Streptavidin (Streptomyces avidinii) (UniProt P22629); assay: compounds binding control protein streptavidin – biophysical, small-molecule microarray, 635/667 nm fluorescence, artefact control for SMM compound annotation, primary screen (AID 1147); settings: higher = more signal;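 also: signal reflects streptavidin binding to arrayed compounds as a control protein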
[17] = probe aInhba binding on compound microarray – biochemical, small-molecule microarray, 635/667 nm fluorescence, primary screen (AID 1148); settings: higher = more signal;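 also: score merges 667nm spot fluorescence with signal-to-noise for antibody binding to printed compounds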
[18] = molecular target: Torsin-1A (Homo sapiens) (UniProt O14656); assay: TOR1A wild-type binding on microarray – cell lysate, small-molecule microarray, lysate, 635/667 nm, primary screen (AID 1149); settings: COS7 hTOR1A-WT lysate, 635 nm fluorescence, higher = more signal
[19] = molecular target: Torsin-1A (Homo sapiens) (UniProt O14656); assay: torsin A mutant lysate binding on microarrays – cell lysate, small-molecule microarray, COS7 lysate, 635/667 nm fluorescence, primary screen (AID 1150); settings: COS7 hTOR1A mutant lysate, 635 nm fluorescence, higher = more signal;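 also: score pools 667 nm emission and signal to noise measuring lysate protein binding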
[20] = tested on: Sonic hedgehog protein (Shh); assay: Sonic hedgehog microarray binding compounds – biochemical, small-molecule microarray, 635/667 nm fluorescence, primary screen (AID 1151); settings: 635 nm fluorescence, higher = more signal;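 also: Shh protein binding to compounds spotted on small-molecule microarray slides; score combines spot fluorescence intensity with signal-to-noise across triplicate slides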

Torsin-1A (Homo sapiens), sequence (O14656 whole entry, looked up): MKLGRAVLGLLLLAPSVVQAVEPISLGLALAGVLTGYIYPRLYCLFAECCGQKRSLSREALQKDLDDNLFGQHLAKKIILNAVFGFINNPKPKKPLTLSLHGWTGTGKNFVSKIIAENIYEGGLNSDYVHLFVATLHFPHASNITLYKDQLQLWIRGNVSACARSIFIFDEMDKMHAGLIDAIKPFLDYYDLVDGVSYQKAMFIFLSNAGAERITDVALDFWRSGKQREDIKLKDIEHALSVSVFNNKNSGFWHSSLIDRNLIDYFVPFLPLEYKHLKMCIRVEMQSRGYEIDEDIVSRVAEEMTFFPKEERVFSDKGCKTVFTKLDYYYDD
Follistatin (Homo sapiens), sequence (P19883 whole entry, looked up): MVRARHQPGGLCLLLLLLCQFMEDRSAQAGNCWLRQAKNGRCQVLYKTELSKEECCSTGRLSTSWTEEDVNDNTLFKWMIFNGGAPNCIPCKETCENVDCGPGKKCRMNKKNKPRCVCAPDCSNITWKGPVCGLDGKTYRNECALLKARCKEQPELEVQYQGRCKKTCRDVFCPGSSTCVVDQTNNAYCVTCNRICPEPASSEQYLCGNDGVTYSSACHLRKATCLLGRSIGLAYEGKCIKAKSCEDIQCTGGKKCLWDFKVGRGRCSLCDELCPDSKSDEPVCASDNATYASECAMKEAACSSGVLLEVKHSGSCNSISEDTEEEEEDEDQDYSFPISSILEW
Fibroblast growth factor 2 (Homo sapiens), sequence (P09038 whole entry, looked up): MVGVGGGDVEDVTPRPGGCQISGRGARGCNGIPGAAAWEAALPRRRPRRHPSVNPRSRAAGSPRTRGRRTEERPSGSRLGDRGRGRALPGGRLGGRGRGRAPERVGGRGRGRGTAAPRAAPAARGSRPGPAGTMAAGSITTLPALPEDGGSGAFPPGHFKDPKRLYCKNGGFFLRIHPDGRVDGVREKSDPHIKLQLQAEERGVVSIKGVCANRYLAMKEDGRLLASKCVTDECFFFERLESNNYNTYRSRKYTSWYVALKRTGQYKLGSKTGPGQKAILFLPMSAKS
Luciferin 4-monooxygenase (Photinus pyralis), sequence (P08659 whole entry, looked up): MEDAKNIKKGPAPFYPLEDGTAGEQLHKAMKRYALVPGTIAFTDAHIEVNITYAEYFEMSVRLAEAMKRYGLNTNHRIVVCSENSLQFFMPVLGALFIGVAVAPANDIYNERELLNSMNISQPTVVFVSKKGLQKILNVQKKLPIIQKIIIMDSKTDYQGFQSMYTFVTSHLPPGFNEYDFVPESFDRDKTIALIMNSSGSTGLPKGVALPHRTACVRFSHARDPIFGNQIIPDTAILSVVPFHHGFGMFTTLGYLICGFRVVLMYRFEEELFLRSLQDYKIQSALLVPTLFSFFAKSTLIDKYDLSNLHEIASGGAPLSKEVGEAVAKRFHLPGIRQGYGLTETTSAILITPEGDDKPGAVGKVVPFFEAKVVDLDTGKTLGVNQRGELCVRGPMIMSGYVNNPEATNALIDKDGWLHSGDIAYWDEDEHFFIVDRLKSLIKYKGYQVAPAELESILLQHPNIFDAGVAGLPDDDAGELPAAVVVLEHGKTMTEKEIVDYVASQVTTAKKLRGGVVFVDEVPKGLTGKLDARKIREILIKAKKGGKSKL
Focal adhesion kinase 1 (Homo sapiens), sequence (Q05397 whole entry, looked up): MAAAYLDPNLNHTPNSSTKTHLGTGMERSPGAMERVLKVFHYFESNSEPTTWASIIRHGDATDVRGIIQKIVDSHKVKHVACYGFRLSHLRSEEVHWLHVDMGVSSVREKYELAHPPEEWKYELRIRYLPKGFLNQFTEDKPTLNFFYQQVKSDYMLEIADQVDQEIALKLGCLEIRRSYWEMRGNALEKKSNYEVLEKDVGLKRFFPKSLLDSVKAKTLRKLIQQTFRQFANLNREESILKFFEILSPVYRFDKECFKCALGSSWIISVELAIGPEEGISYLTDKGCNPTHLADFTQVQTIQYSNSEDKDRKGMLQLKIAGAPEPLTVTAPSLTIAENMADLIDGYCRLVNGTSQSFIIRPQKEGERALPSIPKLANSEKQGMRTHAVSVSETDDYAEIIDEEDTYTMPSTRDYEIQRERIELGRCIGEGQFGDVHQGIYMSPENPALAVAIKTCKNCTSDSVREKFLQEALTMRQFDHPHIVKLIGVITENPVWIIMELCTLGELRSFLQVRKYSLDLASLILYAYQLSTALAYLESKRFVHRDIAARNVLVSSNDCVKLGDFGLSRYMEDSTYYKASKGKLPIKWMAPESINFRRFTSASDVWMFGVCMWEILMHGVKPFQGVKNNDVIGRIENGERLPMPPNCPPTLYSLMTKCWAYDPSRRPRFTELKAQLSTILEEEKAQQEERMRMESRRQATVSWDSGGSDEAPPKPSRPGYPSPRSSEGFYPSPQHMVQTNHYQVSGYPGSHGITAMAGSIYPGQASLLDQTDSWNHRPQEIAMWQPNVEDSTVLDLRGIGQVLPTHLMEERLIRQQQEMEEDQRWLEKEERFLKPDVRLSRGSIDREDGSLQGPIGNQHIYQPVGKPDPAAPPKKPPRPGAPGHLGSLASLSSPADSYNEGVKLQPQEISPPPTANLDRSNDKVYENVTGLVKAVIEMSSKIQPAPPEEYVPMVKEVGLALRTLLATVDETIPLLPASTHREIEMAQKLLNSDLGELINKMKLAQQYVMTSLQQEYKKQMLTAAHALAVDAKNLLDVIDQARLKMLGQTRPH
Streptavidin (Streptomyces avidinii), sequence (P22629 whole entry, looked up): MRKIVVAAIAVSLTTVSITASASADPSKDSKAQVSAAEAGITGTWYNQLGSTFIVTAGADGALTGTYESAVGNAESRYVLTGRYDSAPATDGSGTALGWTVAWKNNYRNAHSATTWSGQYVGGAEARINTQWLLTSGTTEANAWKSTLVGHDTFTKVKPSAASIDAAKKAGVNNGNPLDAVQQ

| SMILES | composite z-score [1] | composite z-score [2] | composite z-score [3] | composite z-score [4] | composite z-score [5] | composite z-score [6] | z-score [7] | composite z-score [8] | composite z-score [9] | z-score [10] | composite z-score [11] | z-score [12] | z-score [13] | z-score [14] | z-score [15] | composite z-score [16] | composite z-score [17] | composite z-score [18] | composite z-score [19] | composite z-score [20] |
| --- | --- | --- | --- | --- | --- | --- | --- | --- | --- | --- | --- | --- | --- | --- | --- | --- | --- | --- | --- | --- |
| COC(=O)[C@]1(Cc2ccccc2N=[N+]=[N-])N=C(c2ccc(OCCCO)cc2)O[C@@H]1c1ccccc1N=[N+]=[N-] | 2.87 | 0.825 | 0.188 | 0.482 | 1.25 | -0.0133 | -0.856 | 0.131 | 0.149 | -1.42 (inactive) | -0.104 | -5.35 (inactive) | 0.337 (inactive) | 2.85 (inactive) | -1.04 (inactive) | 0.105 | -0.0762 | -1.45 | 0.283 | 0.765 |
| COc1cccc(C(=O)O[C@H]2CC[C@]3(C)C4=C(CCC3C2(C)C)[C@]2(C)CC[C@H]([C@H](C)CCCC(C)C)[C@@]2(C)CC4)c1 (stereo not given in full) | 0.0291 | 0.386 | -0.404 | -0.133 | 0.649 | 0.281 | 0.434 | 0.24 | 0.258 | -0.843 (inactive) | 0.0406 | -1 (inactive) | -1.11 (inactive) | 1.21 (inactive) | -0.687 (inactive) | 0.184 | -0.157 | 0.637 | 0.216 | 0.425 |
| CCOC(=O)C[C@H]1[C@H](OC(=O)c2ccc(-c3ccccc3)cc2)[C@@H](NC(=O)c2ccc3ccccc3c2)c2cc(OCCCO)ccc2N1C(=O)Cc1ccc(OC)cc1 | -0.034 | 0.401 | 0.463 | 0.536 | -0.187 | -0.0546 | -0.0901 | -0.154 | -0.006 | 1.13 (inactive) | 0.266 | 0.359 (inactive) | -0.599 (inactive) | -1.01 (inactive) | 0.809 (inactive) | -0.0829 | -0.0954 | 0.0044 | -0.497 | -0.0004 |
| CCOC(=O)C1=CCC(C(C)(C)C)N(S(=O)(=O)c2ccc(C)cc2)C1 (stereo not given) | 0.992 | 1.26 | 0.225 | 1.01 | 1.29 | 1.39 | 0.363 | 1 | 0.722 | 0.916 (inactive) | 0.858 | -4.52 (inactive) | 1.19 (inactive) | 0.883 (inactive) | 0.639 (inactive) | 1.6 | -0.0933 | 0.881 | 1.67 | 0.722 |
| CC(C)N1C(=O)C[C@@](C(=O)NCc2ccccc2)(c2ccc([N+](=O)[O-])cc2)[C@H]1c1ccc(CO)cc1 | 2.58 | 1 | 0.159 | -0.511 | 0.692 | 0.118 | 0.316 | 0.119 | 0.549 | 0.982 (inactive) | -0.214 | -1.5 (inactive) | -0.936 (inactive) | 1.03 (inactive) | -0.703 (inactive) | -0.939 | 0.0275 | 1.35 | 0.529 | 0.235 |
| CCCC[C@H]1OB(O)C[C@H]2C1=C(C)C[C@H]1C(=O)N(Cc3ccccc3)C(=O)[C@H]12 | 0.201 | 0.366 | 0.553 | 0.311 | 0.797 | 1.26 | 0.625 | 0.63 | -0.144 | -1.15 (inactive) | 0.34 | 0.342 (inactive) | 0.464 (inactive) | -0.23 (inactive) | -0.155 (inactive) | -0.0276 | -0.122 | 0.358 | 0.528 | 1.01 |
| O=C1O[C@@H](c2ccccc2)[C@@H](c2ccccc2)N2[C@@H](c3ccc(O)cc3)[C@]3(C(=O)Nc4ccc(C#CC5=CCCCC5)cc43)[C@@H](C(=O)O)[C@H]12 | 3.13 | 1.11 | 0.676 | 0.734 | 0.473 | 0.146 | -0.29 | 0.195 | 1.35 | -3.5 (inactive) | 0.942 | -2.52 (inactive) | -2.85 (inactive) | -0.0515 (inactive) | -1.12 (inactive) | 1.75 | 0.198 | 0.198 | 0.637 | 0.146 |
| COCCOC(=O)N1C(=O)[C@@]2(c3cc(C#CC4(O)CCCCCC4)ccc31)[C@H](C(=O)N1CCCCCCC1)[C@H]1C(=O)O[C@H](c3ccccc3)[C@H](c3ccccc3)N1[C@@H]2c1ccccc1OCCO | 1.24 | 1.22 | 0.808 | 0.832 | 1.42 | 1.11 | -1.04 | 0.955 | 1.39 | -0.969 (inactive) | 0.647 | -5.2 (inactive) | 0.148 (inactive) | 0.749 (inactive) | -0.551 (inactive) | 1.96 | 1.22 | 0.601 | 1.26 | 1.37 |
| CCCCC(O)C1C=CC2C(=O)N(C3CCCCC3)C(=O)C2N1Nc1ccc(OC)cc1 (stereo not given) | 0.17 | 1.2 | 0.601 | 0.733 | 1.19 | -0.0692 | 0.191 | 0.496 | 1.14 | 1.06 (inactive) | 0.177 | -0.527 (inactive) | -1.47 (inactive) | 0.276 (inactive) | 0.765 (inactive) | 1.54 | 0.0785 | 0.0983 | -0.001 | 0.342 |
| COC(=O)c1ccc(C(O)C2C=CC3C(=O)N(c4ccccc4)C(=O)C3N2Nc2ccc(C#N)cc2)o1 (stereo not given) | 0.355 | 0.889 | 0.303 | 1 | 0.62 | 0.275 | 0.385 | -0.0841 | 0.475 | -1.32 (inactive) | 0.304 | 1.07 (inactive) | -1.05 (inactive) | 1.4 (inactive) | -0.22 (inactive) | 0.337 | -0.0901 | 0.928 | 0.0721 | -0.0224 |
